The target in one test is Serine/threonine-protein kinase PAK 4 (Homo sapiens) (UniProt O96013). Conditions: at 1 µM.
Chain of Serine/threonine-protein kinase PAK 4 (Homo sapiens) (O96013 whole entry, looked up): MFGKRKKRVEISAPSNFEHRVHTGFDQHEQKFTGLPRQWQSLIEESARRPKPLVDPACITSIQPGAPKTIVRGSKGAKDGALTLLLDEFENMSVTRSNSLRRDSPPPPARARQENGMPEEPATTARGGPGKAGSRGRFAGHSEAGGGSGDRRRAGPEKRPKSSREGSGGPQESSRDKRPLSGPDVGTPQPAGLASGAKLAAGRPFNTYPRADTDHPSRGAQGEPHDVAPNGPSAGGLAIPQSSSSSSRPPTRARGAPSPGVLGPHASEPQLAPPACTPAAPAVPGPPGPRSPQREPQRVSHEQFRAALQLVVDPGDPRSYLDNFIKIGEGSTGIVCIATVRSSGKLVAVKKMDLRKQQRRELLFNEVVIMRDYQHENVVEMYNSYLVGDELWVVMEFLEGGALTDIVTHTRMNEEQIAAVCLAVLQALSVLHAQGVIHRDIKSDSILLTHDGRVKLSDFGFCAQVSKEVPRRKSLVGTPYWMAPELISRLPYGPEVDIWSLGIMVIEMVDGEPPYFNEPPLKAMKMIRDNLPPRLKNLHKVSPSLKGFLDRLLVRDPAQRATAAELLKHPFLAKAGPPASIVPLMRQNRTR
In the case of `O=C1Cc2c([nH]c3ccc(Br)cc23)-c2ccccc2N1`, the residual activity (in general, the signal under treatment as a percentage of the control signal) was 25%.

For `Cn1c2ccccc2c2c3c(c4c5ccccc5n(CCC#N)c4c21)CNC3=O`, the residual activity came out at 3%.

In the case of `CC(C)(C)n1nc(Cc2cccc3ccccc23)c2c(N)ncnc21`, the residual activity came out at 88%.

On to `Oc1cccc(-c2nc(N3CCOCC3)c3oc4ncccc4c3n2)c1`, for which the residual activity was 100%.

In the case of `O=C1Cc2c([nH]c3ccc([N+](=O)[O-])cc23)-c2ccccc2N1`, the residual activity stood at 22%.

In the case of `O=c1cc(N2CCOCC2)oc2c1ccc1ccccc12`, the residual activity amounted to 94%.

On to `Nc1ncnc2c1c(-c1ccc(Oc3ccccc3)cc1)cn2C1CCCC1`, for which the residual activity came out at 89%.

With `Cn1sc(=O)n(Cc2ccccc2)c1=O`, the residual activity came to 94%.

Turning to `CCCC(=O)Oc1ccc2[nH]c(C(=O)c3cc4ccccc4[nH]3)cc2c1`, the residual activity was determined as 94%.

`O=C1NC(=O)c2c1c1c3ccccc3[nH]c1n1cncc21`: the residual activity amounted to 81%.

Regarding `Nc1ncnc2[nH]nc(Nc3ccc(F)cc3)c12`, the residual activity worked out at 111%.

As to `O=C1NC(=O)C(c2c[nH]c3ccccc23)=C1c1c[nH]c2ccccc12`, the residual activity turned out to be 98%.

In the case of `Nc1n[nH]c2nc3ccccc3nc12`, the residual activity was 94%.

With `NC(=O)Nc1sc(-c2ccc(F)cc2)cc1C(N)=O`, the residual activity was determined as 55%.

Regarding `O=C(NC(NC(=S)Nc1ccc(F)c([N+](=O)[O-])c1)C(Cl)(Cl)Cl)C(c1ccccc1)c1ccccc1` (stereo unspecified), the residual activity was 100%.

As for `O=C1Nc2ccc(Cl)cc2/C1=C/c1cc(Cl)c(O)c(Cl)c1`, the residual activity is 91%.

Turning to `COc1ccc(Cl)cc1NC(=O)Nc1cc(C)nc2ccccc12`, the residual activity came out at 96%.

For `O=C(c1cc2cc(O)ccc2[nH]1)c1cc2cc(O)ccc2[nH]1`, the residual activity was 71%.

On to `COc1cc2nccc(Oc3ccc(NC(=S)NC(=O)c4ccccc4C)cc3)c2cc1OC`, for which the residual activity was found to be 88%.

On to `O=c1cc(N2CCNCC2)oc2c(-c3ccccc3)cccc12`, for which the residual activity was 102%.

As to `CC(C)c1nn(-c2c(Cl)cccc2Cl)c2nc(Cc3ccc(OCCO)cc3)[nH]c(=O)c12`, the residual activity came out at 84%.

With `O=C(O)/C=C/c1cc(Br)c(Br)c(Br)c1Br`, the residual activity was determined as 108%.

The next test shares this target. The conditions noted are these: at 10 µM.
As to `O=C1Cc2c([nH]c3ccc(Br)cc23)-c2ccccc2N1`, the residual activity was found to be 3%.

With `Cn1c2ccccc2c2c3c(c4c5ccccc5n(CCC#N)c4c21)CNC3=O`, the residual activity worked out at 2%.

`CC(C)(C)n1nc(Cc2cccc3ccccc23)c2c(N)ncnc21`: the residual activity was 61%.

`Oc1cccc(-c2nc(N3CCOCC3)c3oc4ncccc4c3n2)c1`: the residual activity is 93%.

For `O=C1Cc2c([nH]c3ccc([N+](=O)[O-])cc23)-c2ccccc2N1`, the residual activity stood at 21%.

As for `O=c1cc(N2CCOCC2)oc2c1ccc1ccccc12`, the residual activity was determined as 94%.

Regarding `Nc1ncnc2c1c(-c1ccc(Oc3ccccc3)cc1)cn2C1CCCC1`, the residual activity was 64%.

As for `Cn1sc(=O)n(Cc2ccccc2)c1=O`, the residual activity is 89%.

Take `CCCC(=O)Oc1ccc2[nH]c(C(=O)c3cc4ccccc4[nH]3)cc2c1`: the residual activity worked out at 84%.

`O=C1NC(=O)c2c1c1c3ccccc3[nH]c1n1cncc21`: the residual activity was 82%.

As to `O=C1NC(=O)C(c2c[nH]c3ccccc23)=C1c1c[nH]c2ccccc12`, the residual activity amounted to 65%.

In the case of `Nc1n[nH]c2nc3ccccc3nc12`, the residual activity was 85%.

For `NC(=O)Nc1sc(-c2ccc(F)cc2)cc1C(N)=O`, the residual activity was 14%.

In the case of `O=C(NC(NC(=S)Nc1ccc(F)c([N+](=O)[O-])c1)C(Cl)(Cl)Cl)C(c1ccccc1)c1ccccc1` (stereo unspecified), the residual activity stood at 97%.

On to `O=C1Nc2ccc(Cl)cc2/C1=C/c1cc(Cl)c(O)c(Cl)c1`, for which the residual activity is 68%.

On to `COc1ccc(Cl)cc1NC(=O)Nc1cc(C)nc2ccccc12`, for which the residual activity amounted to 88%.

For the compound `O=C(c1cc2cc(O)ccc2[nH]1)c1cc2cc(O)ccc2[nH]1`, the residual activity is 30%.

Turning to `COc1cc2nccc(Oc3ccc(NC(=S)NC(=O)c4ccccc4C)cc3)c2cc1OC`, the residual activity worked out at 90%.

For the compound `O=c1cc(N2CCNCC2)oc2c(-c3ccccc3)cccc12`, the residual activity worked out at 85%.

Take `CC(C)c1nn(-c2c(Cl)cccc2Cl)c2nc(Cc3ccc(OCCO)cc3)[nH]c(=O)c12`: the residual activity was found to be 32%.

In the case of `O=C(O)/C=C/c1cc(Br)c(Br)c(Br)c1Br`, the residual activity was found to be 101%.

For a further test, the target named is Serine/threonine-protein kinase PAK 5 (Homo sapiens) (UniProt Q9P286). Conditions: at 1 µM.
Chain of Serine/threonine-protein kinase PAK 5 (Homo sapiens) (Q9P286 whole entry, looked up): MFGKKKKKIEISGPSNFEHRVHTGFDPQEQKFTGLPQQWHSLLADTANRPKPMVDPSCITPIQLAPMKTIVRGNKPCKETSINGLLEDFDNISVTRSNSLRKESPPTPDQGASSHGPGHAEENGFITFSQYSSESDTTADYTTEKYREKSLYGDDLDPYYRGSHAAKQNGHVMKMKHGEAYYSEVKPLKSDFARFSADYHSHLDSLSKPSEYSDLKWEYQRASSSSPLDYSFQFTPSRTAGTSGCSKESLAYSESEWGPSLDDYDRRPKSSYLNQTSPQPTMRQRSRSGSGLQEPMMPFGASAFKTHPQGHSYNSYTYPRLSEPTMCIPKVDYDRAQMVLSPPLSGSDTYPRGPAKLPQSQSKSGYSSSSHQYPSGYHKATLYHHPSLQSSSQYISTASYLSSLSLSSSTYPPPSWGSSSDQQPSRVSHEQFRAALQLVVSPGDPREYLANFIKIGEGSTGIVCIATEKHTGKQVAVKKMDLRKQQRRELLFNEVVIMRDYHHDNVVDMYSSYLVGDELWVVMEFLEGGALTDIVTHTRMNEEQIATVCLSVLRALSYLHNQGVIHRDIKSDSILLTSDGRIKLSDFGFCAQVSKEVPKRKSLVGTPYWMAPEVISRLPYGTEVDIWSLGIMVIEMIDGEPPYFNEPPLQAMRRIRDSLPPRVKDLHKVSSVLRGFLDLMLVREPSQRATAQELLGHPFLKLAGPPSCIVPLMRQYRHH
Take `COc1cc2ncnc(Nc3cccc(Cl)c3)c2cc1OC`: the residual activity was determined as 109%.

As to `O=C1Cc2c([nH]c3ccc(Br)cc23)-c2ccccc2N1`, the residual activity came out at 35%.

Regarding `Cn1c2ccccc2c2c3c(c4c5ccccc5n(CCC#N)c4c21)CNC3=O`, the residual activity was determined as 12%.

Turning to `O=C(c1ccccc1)c1ccc(N2CCOCC2)cc1O`, the residual activity amounted to 92%.

For the compound `CC(C)(C)n1nc(Cc2cccc3ccccc23)c2c(N)ncnc21`, the residual activity stood at 88%.

Take `Oc1cccc(-c2nc(N3CCOCC3)c3oc4ncccc4c3n2)c1`: the residual activity was 84%.

As to `O=C1Cc2c([nH]c3ccc([N+](=O)[O-])cc23)-c2ccccc2N1`, the residual activity worked out at 24%.

`O=c1cc(N2CCOCC2)oc2c1ccc1ccccc12`: the residual activity is 94%.

With `Nc1ncnc2c1c(-c1ccc(Oc3ccccc3)cc1)cn2C1CCCC1`, the residual activity was 76%.

In the case of `COc1cc2nccc(Oc3ccc(NC(=O)Nc4cc(C)on4)c(Cl)c3)c2cc1OC`, the residual activity was found to be 82%.

For the compound `Cn1sc(=O)n(Cc2ccccc2)c1=O`, the residual activity is 97%.

Consider `CCCC(=O)Oc1ccc2[nH]c(C(=O)c3cc4ccccc4[nH]3)cc2c1`, for which the residual activity worked out at 100%.

As to `Nc1ncnc2[nH]nc(Nc3ccc(F)cc3)c12`, the residual activity is 104%.

As for `O=C1NC(=O)C(c2c[nH]c3ccccc23)=C1c1c[nH]c2ccccc12`, the residual activity stood at 99%.

As for `Nc1n[nH]c2nc3ccccc3nc12`, the residual activity was found to be 90%.

On to `NC(=O)Nc1sc(-c2ccc(F)cc2)cc1C(N)=O`, for which the residual activity stood at 67%.

For `O=C1Nc2ccc(Cl)cc2/C1=C/c1cc(Cl)c(O)c(Cl)c1`, the residual activity worked out at 73%.

With `COc1ccc(Cl)cc1NC(=O)Nc1cc(C)nc2ccccc12`, the residual activity is 80%.

For `Nc1ncnc2c1cnn2-c1ccccc1`, the residual activity was determined as 92%.

Take `COc1cc2nccc(Oc3ccc(NC(=S)NC(=O)c4ccccc4C)cc3)c2cc1OC`: the residual activity worked out at 83%.

For the compound `O=c1cc(N2CCNCC2)oc2c(-c3ccccc3)cccc12`, the residual activity is 104%.

On to `CC(C)c1nn(-c2c(Cl)cccc2Cl)c2nc(Cc3ccc(OCCO)cc3)[nH]c(=O)c12`, for which the residual activity was 73%.

In the case of `N#C/C(=C1/Nc2ccccc2S1)c1ccnc(NCCc2cccnc2)n1`, the residual activity was 84%.

These data come from ChEMBL document CHEMBL2218924, “A broad activity screen in support of a chemogenomic map for kinase signalling research and drug discovery” (Biochem J, 2013).
